Screens: PubChem BioAssay, several laboratories
FAS-TE inh = FAS thioesterase domain inhibitors, primary screen, biochemical, fluorescence intensity, uHTS; inhibition, % at 15 µM; recombinant FAS-TE, OMFH fluorogenic substrate, fluorescence endpoint; hit rate 0.67% among 360,000;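 active means compounds whose normalised, plate-corrected inhibition of enzyme fluorescence in the single-dose primary screen is 50% or more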;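 further: 0% = DMSO with enzyme and 100% = substrate without enzyme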
NR3A LBD binder = binders of NR3A ligand-binding domain, primary screen, biophysical, differential scanning fluorimetry, uHTS; hit rate 2.5% among 340,000; NR3A LBD differential scanning fluorimetry, Tm shift; 0% = protein alone, 100% = glycine-bound protein; AID 1259313, 2017; Tm shift relative to glycine control, % at 25 µM; Glutamate receptor ionotropic, NMDA 3A (GRIN3A) ligand-binding domain;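 active means melting temperature shift of at least 10% of the positive control shift, at one fixed dose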
proKLK7 act = proKLK7 zymogen activators, primary screen, biochemical, fluorescence intensity. activation, % at 7 µM. purified proKLK7, EDANS-DABCYL substrate fluorescence; 100% is mature enzyme control, 0% vehicle. Kallikrein-7 (Homo sapiens), P49862. hit rate 0.9% among 370,000;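 active means activation above the mean of all tested compounds plus 3 SD, computed per campaign excluding outliers beyond control limits, cut at about 13% in these data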
ADAM17 inh = ADAM17 inhibitors, primary screen, biochemical, QFRET; inhibition, % at 6.95 µM; AID 720648, 2013; hit rate 0.83% among 370,000; recombinant ADAM17, EDANS/DABCYL FRET peptide cleavage; Disintegrin and metalloproteinase domain-containing protein 17 (Homo sapiens), P78536;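 active means inhibition above the mean of compounds lying between control limits plus 3 SD, set per campaign, cut at about 8.5% in these data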;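 further: 0% = DMSO-only wells as the low control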
ADAM10 inh = human ADAM10 inhibitors, primary screen, biochemical, QFRET, HTS. Disintegrin and metalloproteinase domain-containing protein 10 (Homo sapiens), O14672. recombinant ADAM10, EDANS/DABCYL FRET peptide cleavage, 3 h. inhibition, % at 7 µM. hit rate 0.62% among 370,000;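 active means inhibition above a per-campaign cutoff equal to the mean of compounds falling between control-based bounds plus 3 SD, cut at about 20% in these data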;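 further: 0% = DMSO wells while the 100% control is not disclosed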
Target sequence (O14672 214-748 limits assumed): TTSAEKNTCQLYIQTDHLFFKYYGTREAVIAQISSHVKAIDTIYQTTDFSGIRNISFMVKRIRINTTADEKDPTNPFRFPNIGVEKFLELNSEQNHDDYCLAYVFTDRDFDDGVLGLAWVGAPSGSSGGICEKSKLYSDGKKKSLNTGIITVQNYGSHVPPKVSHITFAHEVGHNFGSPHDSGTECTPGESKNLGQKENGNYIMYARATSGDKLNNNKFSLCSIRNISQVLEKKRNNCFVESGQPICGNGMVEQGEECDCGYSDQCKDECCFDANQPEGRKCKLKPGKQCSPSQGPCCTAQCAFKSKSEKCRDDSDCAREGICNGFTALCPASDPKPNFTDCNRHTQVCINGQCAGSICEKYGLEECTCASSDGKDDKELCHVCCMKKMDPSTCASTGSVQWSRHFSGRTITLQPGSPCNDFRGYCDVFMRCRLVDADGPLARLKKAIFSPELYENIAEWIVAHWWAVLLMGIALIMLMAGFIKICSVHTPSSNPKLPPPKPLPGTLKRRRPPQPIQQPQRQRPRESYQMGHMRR
KLK7 act conf = proKLK7 zymogen activators, confirmation, biochemical, fluorescence intensity, triplicate | hit rate 68% among 3,200 | purified proKLK7, EDANS-DABCYL substrate fluorescence; scaled: vehicle 0, mature enzyme 100 | activation, % at 7 µM | AID 686949, 2013 | shares compounds with proKLK7 act;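 active means activation, as change over the incubation, above the mean of all tested compounds plus 3 SD, cut at about 13% in these data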
EDANS-DABCYL int = EDANS-DABCYL substrate optical interference, artefact control for kallikrein-7 zymogen activator project, biochemical, fluorescence intensity, high throughput; shares compounds with proKLK7 act; no enzyme, 4 h; solvent 0%, active enzyme control 100%; activation, % at 7 µM; hit rate 80% among 3,200; AID 686952, 2013;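 active means activation above the all-compound mean plus 3 SD, ignoring values outside control-based bounds, cut at about 4.8% in these data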;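 further: value is the 4 h activation minus the activation read at time zero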
EDANS interf = optically interferes with EDANS-DABCYL fluorescence, kallikrein-7 activator counter-screen | shares compounds with proKLK7 act | EDANS-DABCYL peptide fluorescence interference, no enzyme | EC50, µM | hit rate 20% among 250;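 active means compounds that raise the fluorescence signal in this interference counterscreen, with EC50 at or below 10 µM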;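 further: intact quenched peptide substrate alone read at 355 nm excitation and 520 nm emission; signal is fluorescence gain from T0 to T4 after four hours at room temperature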
* = called active by the depositor; i = inactive; . = no result given. Only some compounds are listed: those with a hit (about 4.6% of all), similar ones and a draw of the others.

SMILES | FAS-TE inh | NR3A LBD binder | proKLK7 act | ADAM17 inh | ADAM10 inh | KLK7 act conf | EDANS-DABCYL int | others
COC(=O)[C@]12CCCCC=C1N(Cc1ccc(OC)cc1)C(=O)[C@@H]2CC(=O)NCCc1ccccc1OC | . | . | 0.3 | -2.4 | 8.8 | . | .
COC(=O)c1cc2c(c3c4cc(F)ccc4n(S(=O)(=O)c4ccc(OC)cc4)c13)C(=O)N(C)C2 | . | . | -1.5 | -0.8 | -2.2 | . | .
O=c1oc2ccccc2cc1-c1nc2ccccc2o1 | 0.5 | 0.5 | 88.5* | i | i | 74.2* | 85.8*
COc1ccc(-n2c(SC/C=C/c3ccccc3)nnc2-c2cccs2)cc1 | . | . | 0.6 | 4.1 | 12.2 | . | .
O=C(CSc1nc2nc(-c3cccs3)cc(C(F)(F)F)c2c(=O)[nH]1)NCc1ccco1 | -16.6 | -1.4 | 15.9* | i | i | -33.5 | -23.3
CCOc1nc2ccccc2cc1C=O | -3.1 | 0.4 | -1.1 | -4.8 | -9.9 | . | .
CC(C)(C)CCN1C[C@@H]2C(CNC(=O)c3cc(Cl)cc(Cl)c3)[C@@H]2C1 (stereo partly specified) | . | . | . | -4.3 | -0.6 | . | .
Cc1c(Cc2ccccc2)c(=O)oc2cc(O)ccc12 | 8.4 | -4.6 | 88.0* | i | i | 71.0* | 80.5*
O=c1c2ccccc2c(-c2cccc(C(F)(F)F)c2)nn1-c1ccccc1 | 31.7 | 0.8 | 0.0 | 1.6 | 1.9 | . | .
Nc1cccc2c1C(=O)N(C(=O)c1cccc(S(=O)(=O)N3CCCC3)c1)C2=O | 6.4 | 0.7 | 32.0* | -115.7 | -390.4 | 189.6* | 196.0*
COC(=O)c1ccc(N2C(c3cc(OC)cc(OC)c3)=Cc3ccc(-c4ccc(C(N)=O)cc4)cc3C2CC(=O)C2CC2)cc1 (stereo unspecified) | 17.1 | . | 40.4* | -284.6 | i | 57.0* | 23.1* | EDANS interf=>69.5
CC(=O)c1cc(-c2csc(C=O)c2)c(=O)n2c1CCC2 | . | . | 0.9 | 4.0 | 1.8 | . | .
O=c1c(-c2ccc3c(c2)OCCO3)coc2c(CN3CCOCC3)c(O)ccc12 | -2.2 | 2.0 | 13.4* | -93.8 | -258.4 | 20.5* | 19.2*
COc1c2c(cc3c1c(=O)c1ccccc1n3C)OCO2 | . | . | 45.2* | -279.3 | i | 56.0* | 76.6*
O=C(CCCCCn1c(=S)[nH]c2ccc(N3CCOCC3)cc2c1=O)NCc1cccc(Cl)c1 | 0.3 | -2.5 | 16.5* | -13.4 | -21.8 | -32.2 | -38.4
COc1ccc2c(OC)c3ccoc3nc2c1OC | 0.4 | 0.8 | 26.8* | i | i | 31.2* | 62.0*
CCCOc1nc2ccccc2cc1/C=C/C(=O)O | -3.0 | -2.4 | 16.9* | -119.5 | -249.3 | 7.7 | 10.7*
COc1ccc(/C=N/NC(=O)c2nnn(-c3nonc3N)c2-c2cccs2)c(OC)c1 | 0.0 | -5.8 | 68.4* | -77.1 | -34.6 | -4.8 | -20.7
Cc1cccn2c(=O)c3cc(C(=O)NC(C)C)c(=N)n(Cc4ccncc4)c3nc12 | -1.6 | -0.5 | 116.4* | i | i | 32.2* | 36.7*
COc1ccc(CCn2c(=S)[nH]c3ccc(N4CCOCC4)cc3c2=O)cc1OC | 2.6 | 0.5 | -3.3 | -11.5 | -17.4 | . | .
CCOC(=O)N1CCN(C(=O)c2cccn3c(=O)c4sccc4nc23)CC1 | -9.0 | 0.2 | 73.3* | -481.8 | i | 63.3* | 69.1*
O=C1c2cccc3cccc(c23)C(=O)N1c1ccccc1Cl | 11.1 | 0.1 | 45.9* | -88.0 | -221.5 | 25.6* | 22.2*
CN(C)c1nc(Nc2ccc(F)cc2)nc(Oc2ccc(F)cc2)n1 | 20.4 | -5.5 | -0.1 | -1.6 | 6.6 | . | .
CCC(c1nnnn1C1CCCCC1)N1CCN(C2CCCC2)CC1 (stereo unspecified) | -7.5 | 8.1 | -0.8 | -2.0 | -7.4 | . | .
O=C(NCCCN1CCN(c2ccc(F)cc2)CC1)Nc1ccccc1 | . | . | -0.2 | 1.4 | -3.8 | . | .
